# In PubChem BioAssay:
# Legend:
# [1] = target: PEG-3 (UniProt Q6IN02); test: Peg3 promoter luciferase inhibitors, potency, dose response, cell-based, HeLa, CREF/GAPDH counter-screen panel (AID 624167); conditions: HeLa PEG-Prom luciferase reporter, overnight, CREF/GAPDH counter-screens; run 1, dose range 1, at 100 µM (top of the series)
# [2] = target: PEG-3 (UniProt Q6IN02); test: as above; conditions: HeLa PEG-Prom luciferase reporter, overnight, CREF/GAPDH counter-screens; run 2, dose range 1, at 100 µM (top of the series)
# [3] = target: Tumor necrosis factor receptor superfamily member 10B (Homo sapiens) (UniProt O14763); test: caspase-8 TRAIL sensitization, hit retest, confirmation, cell-based, NB7+caspase-8, with/without TRAIL, luminescence panel (AID 651596); conditions: NB7 neuroblastoma + caspase-8, TRAIL sensitization, luminescence viability, with TRAIL, mean of runs, at 10 µM, stronger effect = higher value
# Tumor necrosis factor receptor superfamily member 10B (Homo sapiens), sequence (O14763 whole entry, looked up): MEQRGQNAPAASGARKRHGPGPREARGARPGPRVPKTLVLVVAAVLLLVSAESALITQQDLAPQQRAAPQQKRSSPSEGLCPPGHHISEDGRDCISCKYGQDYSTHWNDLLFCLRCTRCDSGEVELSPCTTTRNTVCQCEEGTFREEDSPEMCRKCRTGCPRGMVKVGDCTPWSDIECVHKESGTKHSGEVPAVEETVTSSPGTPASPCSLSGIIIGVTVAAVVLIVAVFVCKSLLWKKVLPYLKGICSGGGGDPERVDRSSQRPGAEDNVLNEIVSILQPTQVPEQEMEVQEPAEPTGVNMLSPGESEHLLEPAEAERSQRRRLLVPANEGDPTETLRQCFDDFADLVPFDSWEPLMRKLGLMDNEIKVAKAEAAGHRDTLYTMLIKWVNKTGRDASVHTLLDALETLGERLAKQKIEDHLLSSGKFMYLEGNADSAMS
# [4] = as above; conditions: NB7 neuroblastoma + caspase-8, without TRAIL, luminescence viability, without TRAIL, mean of runs, at 10 µM
# [5] = test system: Rat fibroblasts (CREF); test: Peg3 promoter luciferase inhibitors, potency, dose response, cell-based, HeLa, CREF/GAPDH counter-screen panel (AID 624167); conditions: CREF/GAPDH counter-screens; run 1, dose range 1, at 100 µM (top of the series)
# [6] = test system: Rat fibroblasts (CREF); test: as above; conditions: CREF/GAPDH counter-screens; run 2, dose range 1, at 100 µM (top of the series)
# [7] = inhibitors of PAF-induced NFkB signaling in CF airway cells, dose response, cell-based, uHTS hits, panel, cytotoxicity readout (AID 624344); conditions: CF bronchial epithelial cells, PAF-induced NFkB reporter inhibition, with PAF, run 1; at 79 µM (top of the series)
# [8] = as above; conditions: CF bronchial epithelial cells, PAF-induced NFkB reporter inhibition, with PAF, run 2; at 79 µM (top of the series)
# PEG-3, sequence (Q6IN02 whole entry, looked up): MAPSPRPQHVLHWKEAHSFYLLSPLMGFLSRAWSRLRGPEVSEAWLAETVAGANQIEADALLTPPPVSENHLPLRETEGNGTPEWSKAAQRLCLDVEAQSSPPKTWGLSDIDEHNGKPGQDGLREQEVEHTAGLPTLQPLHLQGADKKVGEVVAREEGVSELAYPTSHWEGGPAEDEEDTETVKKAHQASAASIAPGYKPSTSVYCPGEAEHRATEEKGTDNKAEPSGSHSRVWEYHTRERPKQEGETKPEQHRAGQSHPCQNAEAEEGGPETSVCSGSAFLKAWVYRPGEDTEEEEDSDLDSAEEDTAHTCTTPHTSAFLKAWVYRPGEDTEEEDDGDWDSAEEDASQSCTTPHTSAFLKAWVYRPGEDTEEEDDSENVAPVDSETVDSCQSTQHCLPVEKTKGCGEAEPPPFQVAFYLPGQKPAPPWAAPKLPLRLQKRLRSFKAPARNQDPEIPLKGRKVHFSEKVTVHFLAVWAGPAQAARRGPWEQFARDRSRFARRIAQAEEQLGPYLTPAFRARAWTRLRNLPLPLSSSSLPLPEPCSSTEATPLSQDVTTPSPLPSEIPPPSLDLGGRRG
structure (smiles),measurement,setting,value
CC(C)(C)n1nnnc1C(CCc1ccccc1)N1CCC(n2c(=O)[nH]c3ccccc32)CC1 (stereo unspecified),inhibition,[1],86.4%
same,inhibition,[2],92.6%
CCN(CC)C(=O)c1ccc(NC(=O)Nc2ccccc2F)cc1,inhibition,[1],82.1%
same,inhibition,[2],93.2%
same,activity,[3],69.6%
same,activity,[4],63.9%
COc1ccc(-n2nnnc2C(C2CC2)N2CCC(n3c(=O)[nH]c4ccccc43)CC2)cc1 (stereo unspecified),inhibition,[1],93.8%
same,inhibition,[2],95.7%
C=Cc1cc(OC)c2c(c1)c(=O)oc1c2cc(OC)c2c(O)ccc(C3OC(C)C(O)C(C)(O)C3O)c21 (stereo unspecified),inhibition,[1],101%
same,inhibition,[2],102%
same,inhibition,[5],25.3%
same,inhibition,[6],31.8%
O=C1NC(=O)N(Cc2ccccc2)C(=O)/C1=C\C=C\c1ccco1,inhibition,[1],94.5%
same,inhibition,[2],98.5%
CC(=O)OC(C)(C)/C=C/C(=O)C(C)(O)C1[C@H](O)C[C@@]2(C)C3CC=C4C(CC[C@@H](O)C4(C)C)[C@]3(CO)C(=O)C[C@]12C (stereo partly specified),inhibition,[1],102%
same,inhibition,[2],101%
same,activity,[3],43.7%
same,activity,[4],71.7%
c1ccc(-c2cc(-c3ccccc3)[n+](-c3ccccc3)c(-c3ccccc3)c2)cc1,inhibition,[1],98.2%
same,inhibition,[2],99.1%
CCOC(=O)c1c(-n2c(C)cc(C=C3C(=O)NC(=S)NC3=O)c2C)sc2c1CCCC2,inhibition,[1],96.7%
same,inhibition,[2],101%
same,inhibition,[5],95.9%
same,inhibition,[6],97.3%
CCC1(OC(=O)CN)C(=O)OCc2c1cc1n(c2=O)Cc2cc3ccccc3nc2-1 (stereo unspecified),inhibition,[1],100%
same,inhibition,[2],96.5%
same,inhibition,[5],65.4%
same,inhibition,[6],72%
COc1cccc(C2CC3C(=O)C=CC2N3Cc2ccccc2)c1 (stereo unspecified),inhibition,[1],101%
same,inhibition,[2],100%
Cn1cccc1/C=C1/C(=O)NC(=S)N(Cc2ccc(F)cc2)C1=O,inhibition,[1],101%
same,inhibition,[2],100%
CC1=CC2OC3CC4OC(=O)C=CC=CC(C(C)O)OCC(O)C(C)CC(=O)OCC2(CC1O)C4(C)C31CO1 (stereo unspecified),inhibition,[1],101%
same,inhibition,[2],99.3%
same,activity,[3],92.3%
same,activity,[4],97.7%
CC(=O)OC1CC[C@]2(C#N)[C@H]3CC[C@]4(C)[C@H](C5C=CC(=O)O5)CCC4(O)C3CCC2(O)C1 (stereo partly specified),inhibition,[1],98.6%
same,inhibition,[2],99.5%
same,inhibition,[5],-10.8%
same,inhibition,[6],7.93%
CC1=CC2/C=C(\C)CCC(O)C(O)/C=C/C(=O)C23C(=O)NC(CC(C)C)C3C1C (stereo unspecified),inhibition,[1],102%
same,inhibition,[2],101%
same,inhibition,[5],100%
same,inhibition,[6],100%
same,activity,[3],95.3%
same,activity,[4],97.8%
Cc1c(C(=O)c2cccc3ccccc23)c2cccc3c2n1[C@H](CN1CCOCC1)CO3,inhibition,[7],104%
same,inhibition,[8],112%
C[C@@H]1C[C@@H]([C@H](O)CC2CC(=O)NC(=O)C2)C(=O)[C@@H](C)C1,inhibition,[1],98%
same,inhibition,[2],101%
same,inhibition,[5],62.3%
same,inhibition,[6],58.2%
same,inhibition,[7],106%
same,inhibition,[8],116%
COc1ccc(C[C@H]2NC[C@H](O)[C@H]2OC(C)=O)cc1,inhibition,[7],114%
same,inhibition,[8],106%
COc1ccc(-n2nnnc2C(c2cccs2)N2CCC(n3c(=O)[nH]c4ccccc43)CC2)cc1 (stereo unspecified),inhibition,[7],102%
same,inhibition,[8],102%
NC(=O)c1c(Br)n(C2OC(CO)C(O)C2O)c2ncnc(N)c12 (stereo unspecified),inhibition,[7],106%
same,inhibition,[8],116%
COc1ccc(-n2c(/C=C/c3ccc(O)c(OC)c3)nc3ccccc3c2=O)cc1,inhibition,[1],101%
same,inhibition,[2],92.7%
Cc1[nH]c2ccc(OC(F)(F)F)cc2c1CCNCc1cccc([N+](=O)[O-])c1,inhibition,[1],101%
same,inhibition,[2],101%
CC(=O)OC1(C)CC(C)C(=O)C(C(O)CC2CC(=O)NC(=O)C2)C1 (stereo unspecified),inhibition,[1],96.1%
same,inhibition,[2],94.4%
same,inhibition,[5],61.8%
same,inhibition,[6],56.4%
same,inhibition,[7],117%
same,inhibition,[8],108%
CNCC(O)c1cc(OCc2ccccc2)c(OCc2ccccc2)cc1F (stereo unspecified),inhibition,[1],102%
same,inhibition,[2],102%
COc1cc2nc(CN3CC=C(c4ccccc4)CC3)[nH]c(=O)c2cc1OC,inhibition,[1],93.8%
same,inhibition,[2],45.3%
same,inhibition,[5],38.6%
same,inhibition,[6],26.4%
O=Cc1cn(Cc2ccc(F)cc2)c2ccccc12,inhibition,[1],26.6%
same,inhibition,[2],60.7%
CC[C@@H](O)C[C@H]1CCC[C@@]2(C[C@@H]3OC(=O)/C=C/[C@@](C)(O)[C@@H](O)[C@H](C)[C@@H](O)[C@H](OC4CCC(N(C)C)C(C)O4)[C@@H](O)[C@](C)(O)CCCCC/C=C/[C@@H]4CC(C)(C)O[C@@]4(O)C[C@H](O2)[C@H]3C)O1 (stereo partly specified),inhibition,[1],98.9%
same,inhibition,[2],98.9%
COc1ccc(C(c2nnnn2-c2c(C)cccc2C)N2CCC(n3c(=O)[nH]c4ccccc43)CC2)cc1 (stereo unspecified),inhibition,[1],63.7%
same,inhibition,[2],63.1%
Cc1ccccc1CN1Cc2cnnn2-c2ccccc2C1C#N (stereo unspecified),inhibition,[1],99.2%
same,inhibition,[2],98.3%
same,activity,[3],37.7%
same,activity,[4],78.2%
COC(COC(N)=O)C1=C(N2CC2)C(=O)C(C)=C(N2CC2)C1=O (stereo unspecified),inhibition,[1],102%
same,inhibition,[2],101%
same,inhibition,[5],100%
same,inhibition,[6],98.7%
Cc1ccc(-c2cc(-c3ccc(C)cc3)[n+](-c3ccccc3)c(-c3ccc(C)cc3)c2)cc1,inhibition,[1],101%
same,inhibition,[2],102%
CCN(CCCl)c1cc(CN(C)C)cc(NC(=O)c2ccc(C(=O)Nc3cc(CN(C)C)cc(N(CC)CCCl)c3)cc2)c1,inhibition,[1],100%
same,inhibition,[2],101%
same,inhibition,[5],99.6%
same,inhibition,[6],97.7%
